This passage reports composite z-score results from PubChem BioAssay.

SMILES strings stand for the structures.

The experiment can be described thus: small-molecule microarray binders of probe aShh, primary screen, biochemical, biotinylated probe, 635/667 nm fluorescence (AID 1114).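 Also: probe is biotin-labelled aShh protein from a stem cell growth factor screen; measures binding of labelled protein to compounds printed on the slide; score merges feature fluorescence at 667 nm with signal-to-noise.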 The following applies: higher = more signal.
The compound `Oc1ccc2cc[n+](Cc3cccc(OC(F)(F)F)c3)cc2c1` displayed a composite z-score of 0.0515. In turn, `CC1CC/C=C\[C@H]2OC34C=CCN(CCN5CCOCC5)C(=O)[C@H]3N(CCCCCO)C(=O)[C@@H]4C2C(=O)O1` (stereo partly specified) came in with a composite z-score of -0.0769. Under `C=C(C(=O)CC[C@@H](OC(=O)c1cccnc1)c1ccc(CO)o1)C(C)C` stands -0.0701; under `C=CCC(OC(C)=O)[C@@H]1[C@@H](N(Cc2cc3ccccc3o2)C(=O)c2cccc3ccccc23)c2cc(OCCCO)ccc2N1C(=O)Cc1ccc(OC)cc1` (stereo partly specified), -0.0146. `C=CCN1C(=O)[C@]2(COC(c3ccc(OCCCO)cc3)=N2)Cc2ccccc21` had a composite z-score of 0.0253. The compound `O=C(NCc1ccccc1)[C@@H]1c2ccccc2C(=O)N(C2CCCCC2)[C@H]1c1ccc(CO)cc1` had a composite z-score of -0.247. Consider `[N-]=[N+]=NCc1ccccc1C[C@@]1(C(=O)NCc2ccccc2)N=C(c2ccc(OCCCO)cc2)O[C@@H]1c1ccccc1CN=[N+]=[N-]`, for which the composite z-score came out at 0.274.

In the case of `CCOC(=O)C=Cc1cccc(OC)c1O`, the composite z-score was -0.212. The compound `CN(C)CCCC[C@@H]1NC(=O)[C@H]2C[C@@H](C(=O)NCCCCCNC(=O)CS)[C@@H](c3ccc(O)cc3)N2C1=O` displayed a composite z-score of -0.0396. `COC(=O)[C@@]1(Cc2ccccc2)[C@H]2c3cc(C(=O)N(C)C)n(Cc4cc(F)c(F)c(F)c4)c3C[C@H]2CN1C(=O)c1ccccc1` registered a composite z-score of 0.415.

In turn, `C=C(C)[C@@H]1CC=C(C(O)C2C=CC3C(=O)N(Cc4ccccc4)C(=O)C3N2n2cnnc2)CC1` (stereo partly specified) came in with a composite z-score of -0.156. Under `O=C(NCCN1CCOCC1)[C@@H]1c2ccccc2C(=O)N(Cc2cc(F)cc(C(F)(F)F)c2)[C@H]1c1ccc(CO)cc1` stands -0.214. The compound `O=C1O[C@H](c2ccccc2)[C@H](c2ccccc2)N2[C@H]1[C@@H](C(=O)NC[C@H](O)c1ccccc1)[C@]1(C(=O)Nc3ccc(C#CC4(O)CCCCCC4)cc31)[C@H]2c1ccccc1OCCO` returned a composite z-score of 0.147. In turn, `C=C(/C(=C/C[C@@H](OC(=O)c1ccncc1)c1ccc(CO)o1)c1cc(C(=O)OC)ccc1OC)C(C)C` came in with a composite z-score of 0.0893. In turn, `COc1ccc([Si](C)(C)[C@@H]2[C@@H](CCO)O[C@]3(C(=O)N(Cc4ccccc4)c4ccc(N(C=O)c5ccccc5)cc43)[C@H]2C)cc1` displayed a composite z-score of 0.0684. `CCCCCCC#C[Si](O[C@H](c1ccccc1)c1cn([C@H](C)c2ccccc2)nn1)(C(C)C)C(C)C`: the composite z-score was -0.138. `[N-]=[N+]=NCc1ccccc1[C@@H]1OC(c2ccc(OCCCO)cc2)=N[C@]1(Cc1ccccc1)C(=O)O` registered a composite z-score of 0.0711. `CCCC[C@@H]1C[C@H]1[C@@H](NC(=O)c1ccccc1)c1ccc(-c2ccccc2)cc1` registered a composite z-score of 0.1.

Consider `Cc1ccc(S[C@]2(C(=O)NCCN3CCOCC3)CC(=O)N(C3CCCCC3)[C@@H]2c2ccc(CO)cc2)cc1`, for which the composite z-score is -0.186.

`CC(C)NC(=O)[C@@]1(c2ccc([N+](=O)[O-])cc2)CC(=O)N(C(C)C)[C@@H]1c1ccc(CO)cc1` returned a composite z-score of 0.0899. As to `C=CCN1Cc2ccccc2C[C@@]2(COC(c3ccc(OCCCO)cc3)=N2)C1=O`, the composite z-score worked out at 0.13. The compound `COCCn1c(C(=O)N2CCCC2)cc2c1C[C@H]1CN(C(=O)c3ccccc3)[C@@](Cc3ccc(OC)cc3)(C(=O)OC)[C@@H]21` registered a composite z-score of 0.21. Consider `C=C[C@@H](C)[C@@H](OC(=O)Nc1ccc(OC)cc1)c1ccc(O)c2ccccc12`, for which the composite z-score is -0.223. As to `COCCOC(=O)N1C(=O)[C@@]2(c3ccccc31)[C@H](C(=O)N1CCCCCCC1)[C@H]1C(=O)O[C@H](c3ccccc3)[C@H](c3ccccc3)N1[C@@H]2c1ccccc1OCCO`, the composite z-score stood at 2.65.

`COCCn1c(C(=O)N(C)C)cc2c1C[C@H]1CN(C(=O)c3ccccc3)[C@@](Cc3ccc(F)cc3)(C(=O)OC)[C@@H]21` had a composite z-score of 0.385.

`CC(C)N1C(=O)c2ccccc2[C@](C)(C(=O)NCCCN(C)C)[C@@H]1c1ccc(CO)cc1` displayed a composite z-score of -0.214. The compound `O=C1C2C=CC(C(O)c3ccc(-c4ccccc4)s3)N(Nc3ccccc3F)C2C(=O)N1c1ccccc1` (stereo unspecified) returned a composite z-score of 0.274. `CN1C(=O)C2C(C1=O)C1C=C(c3ccc(CO)cc3)C2C(C2CC2)N1Cc1sc2ccccc2c1Cl` (stereo unspecified) gave a composite z-score of 0.079.

In turn, `CO[C@H]1O[C@H](CO)[C@@H](OC(=O)Nc2ccc3c(c2)OCO3)[C@H](OC(=O)Nc2ccc3c(c2)OCO3)[C@H]1OC(=O)Nc1ccc2c(c1)OCO2` returned a composite z-score of 0.503. As for `C=CC[C@]1(C(=O)NCCN2CCOCC2)N=C(c2ccc(OCCCO)cc2)O[C@H]1c1ccccc1N=[N+]=[N-]`, the composite z-score is -0.155.

In turn, `C=CCNC(=O)[C@@H]1[C@H]2C(=O)O[C@H](c3ccccc3)[C@H](c3ccccc3)N2[C@H](c2ccccc2OCCO)[C@@]12C(=O)N(C(=O)OCCOC)c1ccc(C#CCC(C(=O)OC)C(=O)OC)cc12` gave a composite z-score of 2.18. Take `CC(C)[C@H]1COC(=O)N1C(=O)[C@H]1[C@@H](c2ccccc2)N(c2ccccc2)O[C@@H]1C`: the composite z-score is -0.206. The compound `O=C1O[C@@H](c2ccccc2)[C@@H](c2ccccc2)N2[C@@H](c3ccc(O)cc3)[C@]3(C(=O)Nc4ccc(C#CCCO)cc43)[C@@H](C(=O)O)[C@H]12` displayed a composite z-score of 0.86. As to `Cc1ccc(S[C@]2(C(=O)NCCCN(C)C)CC(=O)N(C(C)C)[C@@H]2c2ccc(CO)cc2I)cc1`, the composite z-score was -0.0035. On to `Cc1ccc(N2C(=O)c3ccccc3[C@](C)(C(=O)NCCN3CCOCC3)[C@@H]2c2ccc(CO)cc2)nc1`, for which the composite z-score was found to be 0.0442.

Compound `COC(=O)C(CC#Cc1ccc2c(c1)[C@]1(C(=O)N2)[C@H](C(=O)N2CCCCCCC2)[C@H]2C(=O)O[C@H](c3ccccc3)[C@H](c3ccccc3)N2[C@@H]1c1ccccc1OCCO)C(=O)OC` came in with a composite z-score of 3.17.
